Measured values from the supplement of paper PMC7411640.
Structures can show the parent of a compound that is named as a salt.

Tested on: MDA-MB-468
Assay: phospho-S6 immunofluorescence (DAPI-normalised), per-plate z-score; higher = higher phospho-S6 signal (less pathway suppression)
Conditions: co-treatment: vehicle; 24 h
Description: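 GPCR-targeted compound library (MedChemExpress HY-L006) tested on MDA-MB-468 PTEN-null TNBC cells in 384-well plates at 0.1, 1 or 10 uM, combined with vehicle, GDC0941 450 nM or lapatinib 1 uM, for 24 h. Phospho-S6 (S240/244) immunofluorescence normalised to DAPI and expressed as a per-plate z-score; values are the mean of biological triplicates.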

Row | SMILES | phospho-S6 immunofluorescence (z-score)
1 | CN1CCC(=C2c3ccccc3CCn3c(C=O)cnc32)CC1 [Alcaftadine] (compound 10 µM) | -0.66
2 | C[C@@H](NCCCc1cccc(C(F)(F)F)c1)c1cccc2ccccc12 [Cinacalcet] (compound 10 µM) | -6.21
3 | Cc1ccc(F)cc1C(=O)Nc1ccc(C(=O)N2Cc3cccn3Cc3ccccc32)c(Cl)c1 [Lixivaptan] (compound 10 µM) | 0.62
4 | CCN(CC)CC#CCOC(=O)C(O)(c1ccccc1)C1CCCCC1 (centres undefined) [Oxybutynin (chloride)] (compound 10 µM) | 0.53
5 | C[N+]1(C)CCC(=C(c2ccccc2)c2ccccc2)CC1 [Diphenmanil (methylsulfate)] (compound 10 µM) | 0.8
6 | Nc1ncnc2c1ncn2C1CCCO1 (centres undefined) (compound 10 µM) | -0.21
7 | CC(C)(Cc1ccc2ccccc2c1)NC[C@@H](O)COc1cccc(Cl)c1C#N (compound 10 µM) | -10.1
8 | CN(C)CCOC(C)(c1ccccc1)c1ccc(Cl)cc1 (centres undefined) [Chlorphenoxamine] (compound 10 µM) | -4.5
9 | CCc1cc(/C(C)=N/OCc2ccc(C3CCCCC3)c(C(F)(F)F)c2)ccc1CN1CC(C(=O)O)C1 [Siponimod] (compound 10 µM) | 0.15
10 | CCC(N)(C(=O)O)c1ccc(C(=O)O)cc1 (centres undefined) (compound 10 µM) | -0.54
11 | CCC(=O)NC[C@@H]1C[C@H]1c1cccc2c1CCO2 [Tasimelteon] (compound 10 µM) | 0.27
12 | COc1cc2c(cc1OC)-c1cc3ccc4c(c3c[n+]1CC2)OCO4 [Epiberberine (chloride)] (compound 10 µM) | 1.66
13 | COc1cc2nc(N3CCN(C(=O)c4ccco4)CC3)nc(N)c2cc1OC [Prazosin (hydrochloride)] (compound 10 µM) | 0.24
14 | O=c1ccc2ccc(OCCCCN3CCN(c4cccc5sccc45)CC3)cc2[nH]1 [Brexpiprazole] (compound 10 µM) | -4.57
